Experimental data: the supplement of paper PMC7695840

Legend:
[1] = test system: Staphylococcus aureus MW2 delta-mecA (mecA-); assay: normalized GFP fluorescence (growth of mecA- strain) (fraction of control range); higher = more growth of mecA- strain; conditions: compound concentration: 150 uM; cefoxitin: subinhibitory; fluorescent label: GFP
Procedure, shortened: (§1)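 Compound at 150 μM (1.5% DMSO) in 1536-well plates received 5 µL/well of pre-induced S. aureus MW2 cells mixed 1:1, gene-carrying with DsRed and gene-deleted with GFP, in LB with a daily-set subinhibitory antibiotic dose, single replicate. After 20 h unshaken at 37 °C, 90% humidity, DsRed (540/590) and GFP (485/520) were measured and scaled per plate between single-strain control medians. Plates with high untreated ratios and rows with DsRed/GFP >10 were excluded.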

[2] = test system: Staphylococcus aureus MW2 (mecA+); assay: normalized DsRed fluorescence (growth of mecA+ strain) (fraction of control range); higher = more growth of mecA+ strain; conditions: compound concentration: 150 uM; cefoxitin: subinhibitory; fluorescent label: DsRed
Procedure, shortened: as §1

SMILES	normalized GFP fluorescence [1]	normalized DsRed fluorescence [2]
COc1ccccc1OCCNCC(O)COc1cccc2[nH]c3ccccc3c12 (stereo unspecified)	0.0386	1.17
CN1C(CCl)Nc2cc(Cl)c(S(N)(=O)=O)cc2S1(=O)=O (stereo unspecified) [Methyclothiazide]	0.383	0.579
Nc1ccn([C@H]2CC[C@@H](CO)O2)c(=O)n1	0.265	0.779
CN1CCC(=C2c3ccccc3CCc3cccnc32)CC1	0.396	0.798
O=C(c1cc(Cc2n[nH]c(=O)c3ccccc23)ccc1F)N1CCN(C(=O)C2CC2)CC1 [Olaparib (AZD2281)]	0.204	0.856
Cc1cccc(C)c1OCC(C)N (stereo unspecified)	0.344	1.02
Nc1ccc(C(=O)O)cc1	0.617	0.958
CN(C)CC/C=C1/c2ccccc2Sc2ccc(Cl)cc21	0.0199	1.12
C#C[C@]1(O)CC[C@H]2[C@@H]3CCC4=CC(=O)CC[C@@H]4[C@H]3CC[C@@]21CC	0.305	1.05
CCN(CC)CCNC(=O)c1cc(S(C)(=O)=O)ccc1OC	0.437	0.945
CCN(CC)CCNC(=O)c1cc(Cl)c(N)cc1OC	0.639	0.756
Cc1c2oc3c(C)ccc(C(=O)N[C@@H]4C(=O)N[C@H](C(C)C)C(=O)N5CCC[C@H]5C(=O)N(C)CC(=O)N(C)[C@@H](C(C)C)C(=O)O[C@@H]4C)c3nc-2c(C(=O)N[C@@H]2C(=O)N[C@H](C(C)C)C(=O)N3CCC[C@H]3C(=O)N(C)CC(=O)N(C)[C@@H](C(C)C)C(=O)O[C@@H]2C)c(N)c1=O	-0.00268	0.0533
NC(=O)c1cn(Cc2c(F)cccc2F)nn1 [Rufinamide (Banzel)]	0.199	0.955
